HP1b binding inh: blocks HP1-beta chromodomain binding to methylated histone tails | AlphaScreen HP1-beta / biotin-H3K9me3 peptide binding | Potency, µM (highest dose often 114 µM), usual class: inhibitors | AID 540317 | 390,000 tested, 0.56% active; further: nearly all actives have a fitted effect of over 70% in size
Target sequence (P83916 whole entry, looked up): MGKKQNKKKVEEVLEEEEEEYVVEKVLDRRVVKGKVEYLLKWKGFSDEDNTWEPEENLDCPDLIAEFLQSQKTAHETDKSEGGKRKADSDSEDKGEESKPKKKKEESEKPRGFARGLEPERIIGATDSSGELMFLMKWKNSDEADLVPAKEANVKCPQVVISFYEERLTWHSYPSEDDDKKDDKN
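AlphaScreen: HP1-beta (50 nM) preformed 30 min with biotin-H3(1-18)K9me3 peptide (50 nM) in PBS pH 7.4, 0.01% Tween-20. Compound added for 30 min at RT, then streptavidin donor/nickel chelate acceptor beads (10 ug/mL) for 30 min.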
G9a block: blocks human histone lysine methyltransferase G9a; Q96KQ7; G9a H3K9 monomethylation, AlphaScreen, 2 h; Potency, µM (series often up to 102 µM), actives largely listed as inhibitors; 350,000 tested, 8.8% active; AID 504332; further: nearly all actives have a fitted effect of over 75% in size
Target sequence (Q96KQ7 913-1193 limits assumed): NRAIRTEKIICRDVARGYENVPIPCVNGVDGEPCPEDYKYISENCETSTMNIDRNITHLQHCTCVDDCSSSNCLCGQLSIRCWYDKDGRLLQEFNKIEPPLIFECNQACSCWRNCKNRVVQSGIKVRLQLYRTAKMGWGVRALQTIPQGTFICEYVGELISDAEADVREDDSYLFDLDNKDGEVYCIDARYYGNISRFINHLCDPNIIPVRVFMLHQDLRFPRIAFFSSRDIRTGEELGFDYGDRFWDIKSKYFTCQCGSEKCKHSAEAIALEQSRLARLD
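Chemiluminescent proximity detection of H3K9 monomethylation, read after 10 min bead incubation in the dark. Reaction: 20 nM G9a, 500 nM biotin-H3K9 peptide, 20 uM SAM cofactor, 2 h, room temperature, following 15 min enzyme-compound preincubation.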
JMJD2A Tudor: JMJD2A Tudor domain (human) inhibition. O75164. AlphaScreen JMJD2A-Tudor / H3K4me3 peptide binding. Potency, µM (doses to about 114 µM), usual class: inhibitors. 390,000 tested, 4.4% active; further: nearly all actives have a fitted effect of over 50% in size
ALOX12 inh: ALOX12 (human) lipoxygenase inhibition; P18054; purified 12hLO, xylenol orange hydroperoxide absorbance; Potency, µM (titrated, usually from 108 µM), actives largely listed as inhibitors; 580,000 tested, 1.1% active; AID 1671190
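Hydroperoxide product was detected by ferrous iron/xylenol orange as the 573 to 405 nm absorbance ratio. Arachidonic acid at 40 uM (final) was turned over for 30 min at room temperature by 150 nM human 12hLO, pH 7.0 Hepes buffer, after 15 min compound preincubation.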
PLK1 PBD block: PLK1 (human) polo-box domain binding inhibition; P53350; 360,000 tested, 2.8% active; Potency, µM, actives largely listed as inhibitors; AID 720504; Plk1 PBD binding of FITC phosphopeptide, fluorescence polarization; further: series mostly up to about 57 µM; nearly all actives have a fitted effect of over 65% in size
BAZ2B inh: BAZ2B (human) inhibition; Q9UIF8; AlphaScreen BAZ2B-H3K14Ac peptide displacement; Potency, µM (top dose mostly 114 µM), actives largely listed as inhibitors; 360,000 tested, 4.4% active; AID 504333; further: nearly all actives have a fitted effect of over 60% in size
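Protein-peptide AlphaScreen: BAZ2B 50 nM, b-H3K14Ac 50 nM, 1x PBS pH 7.4 + 0.01% Tween-20. Preincubation 30 min RT; cpd 30 min RT (top 110 uM); beads 20 min RT, light-protected.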
A number is an active result; n = inactive; u = inconclusive; x = no result shown; [ ] = another dose, or the depositor's remark. A selection: hits, their analogues and other compounds. The true share with any hit is near 9%. The call rests on the fitted dose curve; in most records, active means well fitted curve in the direction sought with a large enough effect; inconclusive means small, poorly fitted or top-dose-only effect, or another doubt; inactive means no such curve, though single readings can be large; an effect the other way counts as inactive or inconclusive.

SMILES | HP1b binding inh | G9a block | JMJD2A Tudor | ALOX12 inh | PLK1 PBD block | BAZ2B inh
O=C(NC1CC(=O)N(c2ccccc2)C1)C(c1ccccc1)c1ccccc1 (stereo not given) | n | n | n | n | x | n
Cc1cc(N2CCN(c3ncccn3)CC2)nc2c(C)cccc12 | n | n | n | x | n | n
Cc1ccc(-c2cc(N)n(-c3ccccc3)n2)cc1 | n | u | n | n | n | n
Cc1cc(C)c2sc(N(CCCN(C)C)C(=O)CN3C(=O)c4ccccc4C3=O)nc2c1 | n | 50µM | n[11.4 µM] | n | n | u
CN(C)C(=O)N1CCC(C(=O)N2CCCC(c3ccc(C(=O)O)cc3)C2)CC1 (stereo not given) | x | x | x | n | x | x
NNC1=N[C@H]2CS(=O)(=O)C[C@H]2S1 | n | n | 8.9µM | n | n | n
O=C(Nc1ccc(O)cc1)c1cc2ccccc2c(=O)s1 | n | x | n | n | n | n
CCC(=O)N1CCc2cc(S(=O)(=O)NCCC(=O)Nc3ccc(N(CC)CC)cc3C)ccc21 | n | 10µM | u | n | x | x
CCc1ccc(C(=O)c2cn(CC(=O)Nc3ccc(F)c(F)c3)c3cc(OC)c(OC)cc3c2=O)cc1 | n | n | n | n | x | 79µM
CN(c1ccccc1)S(=O)(=O)c1cccc(NC(=O)Cn2cnc3c2c(=O)n(C)c(=O)n3C)c1 | n | u | n | n | n | n
O=C(Oc1ccc(C(=S)N2CCCCC2)cc1)c1ccccc1 | u | 35µM | n | n | u | n
Cc1csc(SCC(=O)NC(=O)NC(C)C)n1 | n | n | n | n | n | n
O=C(NCCCn1ccnc1)/C(=C\c1cccs1)NC(=O)c1ccccc1 | n | n | n | n | n | n
CCCCN(C)CC(O)Cn1cc(/C=C/C(=O)c2cccs2)c2ccccc21 (stereo not given) | n | n | n | x | n | n
CCn1cc(CN(C)C(=O)Cn2nc(C(F)(F)F)c(Cl)c2C)c(C)n1 | x | x | x | n | x | x
NC(=O)C1CCN(C(=O)c2ccc3c(=O)n(Cc4ccco4)c(SCC(=O)c4ccc(F)cc4)nc3c2)CC1 | x | n | x | x | x | n
Cc1ccc2c(c1)C(=C(C#N)C#N)C(=O)N2CCN1CCOCC1 | n | x | n | u | 11.9µM | n
O=C(O)c1cccc(S(=O)(=O)NCCc2ccccc2)c1 | n | n | n[11.4 µM] | n | 29.9µM | n
CC(=O)c1ccc(NC(=O)CSc2cn[nH]n2)cc1 | n | u | n | n | n | n
O=C1C=CC(=O)N1CCCCCCCCCCN1C(=O)C=CC1=O | u | x | u | 2µM | 1.19µM | x
CC(C)Oc1cc(S(=O)(=O)N2CCCCC2)ccc1N | n | n | n | n | n | x
N#Cc1ccc(C(=O)Nc2nnc(-c3cccs3)o2)cc1 | n | x | 56µM | n | 27µM | 50µM
CCN1C(=O)/C(=C/c2nc3ccccc3c(=O)n2-c2ccc(C)cc2)c2ccccc21 | n | n | n | n | n | n
CSc1cc(-c2ccccc2)n(Cc2ccc(Cl)cc2Cl)c(=O)c1C#N | n | n | n[11.4 µM] | n | 3.4µM | n
COC(=O)c1ccc(COC(=O)c2cc(-c3ccco3)nc3ccccc23)cc1 | x | x | x | 7.1µM | x | x
SMILES | HP1b binding inh | G9a block | JMJD2A Tudor | ALOX12 inh | PLK1 PBD block | BAZ2B inh
O=c1[nH]c(=O)n(C2OC(CO)C(O)C2O)c2c1CCCC2 (stereo not given) | x | x | x | n | n | x
NC(C(=O)O)C(c1ccccc1)C(F)F (stereo not given) | n | 11µM | 50µM | x | n | n
Fc1ccc(/C=N/Nc2c(Cl)cc(Cl)cc2Cl)c(F)c1 | x | x | x | 39.8µM | x | x
S=c1[nH]nc(-c2ccc(Cl)cc2Cl)n1Cc1ccccc1 | u | u | 13µM | u | 3.8µM | n
Cc1ccc(NC(=O)CCc2ccc(S(=O)(=O)N3CCOCC3)cc2)c(O)c1 | n | x | n | n | n | x
CCCCc1ccc(C(=O)c2c(N)c(C(=O)Nc3cccc(OC)c3)c3ccccn23)cc1 | n | n | n | n | x | n
CCc1ccc(NC(=O)Cn2ccn(Cc3ccccc3OC)c(=O)c2=O)cc1 | n | n | n | u | x | n
S=C(Nc1ccc(Nc2ccccc2)cc1)Nc1ccccn1 | u | 10µM | 20µM | 5.6µM | n | 16µM
COc1ccc(NC(=O)NCCCN2CCCC2=O)cc1 | n | u | n | n | n | n
Cn1cccc1Cc1nnc(SCC(=O)Nc2cccc(F)c2)n1CCc1ccccc1 | n | 45µM | n | n | n | 50µM
CCCCCCCCCCCCCCCC[n+]1ccc(C(N)=O)cc1 | u | n | u | 44.7µM | n | n
CCC(C)C(N)C1=NC(C(=O)N[C@@H](CC(C)C)C(=O)N[C@H](CCC(=O)[O-])C(=O)N[C@H](C(=O)N[C@H]2CCCCNC(=O)[C@H](CC(N)=O)NC(=O)[C@@H](CC(=O)[O-])NC(=O)[C@H](Cc3cnc[nH]3)NC(=O)[C@@H](Cc3ccccc3)NC(=O)[C@H]([C@@H](C)CC)NC(=O)[C@@H](CCCN)NC2=O)[C@@H](C)CC)CS1.[Zn+2] (stereo not given in full) | 13µM | x | 2.8µM | x | n | x
Nc1nc2c(ncn2-c2ccccc2)c(=O)[nH]1 | n | x | n | n | n | x
c1ccc(OC2CNC2)cc1 | x | x | x | n[12.5 µM] | x | x
CCCCCc1c(O)nc(SCCN(CC)CC)[nH]c1=O | n | u | n | n | n | n
CCOc1ccc(-c2cc3c(=O)n(CCNC(=O)c4ccoc4)ccn3n2)cc1 | x | x | x | n | x | x
Cc1cccc(N=C2NC(=O)S/C2=C\c2ccco2)c1 | n | 22µM | 40µM | u | n | u
CC(NC(=O)CN1CCC(C(N)=O)CC1)c1ccccc1 (stereo not given) | n | n | n | n | n | n
CNC(=O)CC(CC(=O)c1ccccc1)c1ccccc1 (stereo not given) | n | n[2.33 µM] | n | n | u | n
CCn1c(=O)c(C(=O)Nn2c(C)nc3ccccc3c2=O)c(O)c2ccccc21 | n | n | n | n | n | 50µM
COc1ccc(NS(=O)(=O)c2cccc(C(=O)NN=Cc3ccc(OC)cc3OC)c2)cc1 | n | x | n | n | n | x
CC(C)CCNC(=O)c1cccc(S(=O)(=O)N2CCc3ccccc32)c1 | n | n | n | n | n | n
O=C(/C=C/c1ccc([N+](=O)[O-])cc1)N(c1ccccn1)C1CCCCC1 | u | 5.62µM | 56.2µM | u | u | x
O=C(Cc1ccc(Cl)cc1)N1CCc2ccccc2C1 | n | x | n | n | n | x
Cc1cc(-c2n[nH]c(=S)n2/N=C/c2ccc(Cl)c([N+](=O)[O-])c2)n[nH]1 | n | 1.4µM | 40µM | 40µM | u | u
SMILES | HP1b binding inh | G9a block | JMJD2A Tudor | ALOX12 inh | PLK1 PBD block | BAZ2B inh
O=[N+]([O-])c1ccc(-n2nnnc2-c2ccccc2)cc1 | n | n | u | n | 11µM | n
N#Cc1cc2c(nc1SCc1ccccc1)CCC2 | n | u | n | n | n | n
COc1ccc(/C=N/Nc2nc(-c3cccc(S(=O)(=O)N4CCCC4)c3)cs2)cc1OC | n | 13µM | n | n | n | n
Cn1cccc1C(=O)OCC(=O)Nc1ccc2c(c1)OCO2 | n | n | n | n | n | n
CCC(=O)Nc1ccc(N2CCCCC2)cc1 | n | n[12.7 µM] | n | n | n | n
COc1ccc(CC(=O)OCC(=O)Nc2ccc(N3CCOCC3)cc2)cc1 | n | 50µM | n | n | n | n
COc1cccc(NC(=O)CCc2nnc3ccc(N4CCN(c5cccc(OC)c5)CC4)nn23)c1 | n | n | u | x | 6µM | n

Assay outcomes as filed in PubChem BioAssay.
